{"source": "PubChem BioAssay (EPA / NIEHS)", "key": {"[1]": {"assay": "ATG_TAL_CIS: Attagene CIS-FACTORIAL HepG2 Assay for human TAL Basal Promoter (AID 2282966)", "conditions": "HepG2 Attagene cis-factorial TAL promoter reporter; actives raise or lower the signal", "how_it_was_run": "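In this cell-based multiplex, HepG2 liver cells bearing cis-promoter reporter constructs are dosed for 24 hours. Total RNA is reverse-transcribed and amplified, labelled fragments are sized by capillary electrophoresis, and signal changes are fitted bidirectionally versus DMSO.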"}, "[2]": {"assay": "ATG_TGFb_CIS: Attagene CIS-FACTORIAL HepG2 Assay for human Transforming Growth Factor (TGF) (AID 2282967)", "conditions": "HepG2 Attagene CIS TGFb reporter, mRNA transcription; actives raise or lower the signal", "how_it_was_run": "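Endogenous TGFB1-linked transcription factor activity read as reporter mRNA via RT-PCR and capillary electrophoresis, 24 h after dosing transiently transfected HepG2 cells. Gain or loss of signal fitted relative to DMSO.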"}, "[3]": {"target": "X-box-binding protein 1 (Homo sapiens) (UniProt P17861)", "sequence (P17861 whole entry, looked up)": "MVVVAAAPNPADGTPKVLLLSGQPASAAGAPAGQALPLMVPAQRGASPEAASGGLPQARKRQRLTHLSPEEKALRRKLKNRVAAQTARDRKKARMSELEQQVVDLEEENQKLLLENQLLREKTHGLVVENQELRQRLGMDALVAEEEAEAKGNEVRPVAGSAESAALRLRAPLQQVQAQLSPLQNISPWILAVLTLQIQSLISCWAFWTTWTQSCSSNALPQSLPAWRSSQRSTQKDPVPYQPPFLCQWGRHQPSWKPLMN", "assay": "ATG_Xbp1_CIS: Attagene CIS-FACTORIAL HepG2 Assay for human X-box Binding Protein 1 (XBP1) (AID 2282972)", "conditions": "HepG2 XBP1 cis-element reporter, Attagene multiplex; actives raise or lower the signal", "how_it_was_run": "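HepG2, transient MRTU transfection (cis-promoter driven), 24 h compound exposure. Total RNA → oligo(dT) RT → PCR → 6-FAM labeling → HpaI cut → CE. Bidirectional fit vs DMSO.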"}, "[4]": {"assay": "ATG_GAL4_TRANS: Attagene TRANS-FACTORIAL HepG2 Assay for GAL4 (Internal Marker) (AID 2282976; active = hit-call score of the fitted dose curve at least 0.9, where 1 is the maximum)", "conditions": "HepG2 Attagene TRANS GAL4 internal marker reporter", "how_it_was_run": "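RT-PCR/capillary electrophoresis readout of reporter mRNA. HepG2, transient MRTU transfection (GAL4-UAS reporters), 24 h compound exposure. Background-control endpoint, positive direction vs DMSO baseline.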"}, "[5]": {"target": "Oxysterols receptor LXR-alpha (Homo sapiens) (UniProt Q13133)", "sequence (Q13133 whole entry, looked up)": "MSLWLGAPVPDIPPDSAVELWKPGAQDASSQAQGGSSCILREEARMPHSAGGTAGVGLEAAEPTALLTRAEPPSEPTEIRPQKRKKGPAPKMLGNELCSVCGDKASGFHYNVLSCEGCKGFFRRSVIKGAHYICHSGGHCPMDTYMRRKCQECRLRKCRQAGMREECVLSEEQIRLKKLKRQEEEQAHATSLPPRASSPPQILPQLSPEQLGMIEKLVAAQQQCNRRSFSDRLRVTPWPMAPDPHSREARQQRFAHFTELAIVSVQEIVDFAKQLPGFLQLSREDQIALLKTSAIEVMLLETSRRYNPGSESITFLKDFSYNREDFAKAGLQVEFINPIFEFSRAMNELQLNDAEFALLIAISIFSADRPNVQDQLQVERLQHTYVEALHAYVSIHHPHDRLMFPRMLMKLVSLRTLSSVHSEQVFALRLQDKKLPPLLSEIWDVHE", "assay": "ATG_LXRa_TRANS: Attagene TRANS-FACTORIAL HepG2 Assay for human Liver X Receptor alpha (LXRa) (AID 2282980; active = hit-call score of the fitted dose curve at least 0.9, where 1 is the maximum)", "conditions": "HepG2 Attagene TRANS reporter, LXRa transactivation", "how_it_was_run": "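Read-out: reporter transcript levels by RT-PCR plus capillary electrophoresis, fluorescence intensity. Transiently transfected HepG2, exogenous NR-GAL4 chimera, GAL4-UAS reporters; 24 h compound exposure. Activity = increase over DMSO negative control.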"}, "[6]": {"target": "Oxysterols receptor LXR-beta (Homo sapiens) (UniProt P55055)", "sequence (P55055 whole entry, looked up, the tested form may be a part)": "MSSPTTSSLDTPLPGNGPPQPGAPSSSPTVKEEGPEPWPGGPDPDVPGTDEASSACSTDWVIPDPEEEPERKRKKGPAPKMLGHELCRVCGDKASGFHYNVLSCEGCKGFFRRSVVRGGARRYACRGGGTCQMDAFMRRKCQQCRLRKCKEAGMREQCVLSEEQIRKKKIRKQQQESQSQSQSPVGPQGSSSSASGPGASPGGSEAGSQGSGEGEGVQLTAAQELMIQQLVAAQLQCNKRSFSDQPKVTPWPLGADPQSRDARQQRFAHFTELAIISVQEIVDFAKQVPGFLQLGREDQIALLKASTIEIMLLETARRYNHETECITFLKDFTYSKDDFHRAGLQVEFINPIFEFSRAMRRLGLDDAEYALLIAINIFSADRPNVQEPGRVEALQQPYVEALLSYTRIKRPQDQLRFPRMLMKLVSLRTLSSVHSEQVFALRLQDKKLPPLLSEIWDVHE", "assay": "ATG_LXRb_TRANS: Attagene TRANS-FACTORIAL HepG2 Assay for human Liver X Receptor beta (LXRb) (AID 2282981; active = hit-call score of the fitted dose curve at least 0.9, where 1 is the maximum)", "conditions": "HepG2 Attagene TRANS GAL4-LXRb reporter, mRNA", "how_it_was_run": "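Cells: HepG2, transiently transfected with GAL4-UAS reporter units plus LXRb-Gal4 fusion. Treatment: 24 h. Detection: reporter mRNA by RT-PCR, 6-FAM labelling, HpaI digestion, capillary electrophoresis.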"}, "[7]": {"assay": "ATG_M_06_TRANS: Attagene TRANS-FACTORIAL HepG2 Assay for M06 Transcription Factor (Internal Marker) (AID 2282983; active = hit-call score of the fitted dose curve at least 0.9, where 1 is the maximum)", "conditions": "HepG2 Attagene TRANS M06 internal marker reporter", "how_it_was_run": "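After a 24 h chemical treatment of transfected HepG2, RNA underwent DNase I treatment, reverse transcription and reporter-specific PCR; labelled, HpaI-digested products were sized by capillary electrophoresis. Signal increase relative to DMSO defined activity.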"}, "[8]": {"target": "Nuclear receptor subfamily 4 group A member 2 (Homo sapiens) (UniProt P43354)", "sequence (P43354 whole entry, looked up)": "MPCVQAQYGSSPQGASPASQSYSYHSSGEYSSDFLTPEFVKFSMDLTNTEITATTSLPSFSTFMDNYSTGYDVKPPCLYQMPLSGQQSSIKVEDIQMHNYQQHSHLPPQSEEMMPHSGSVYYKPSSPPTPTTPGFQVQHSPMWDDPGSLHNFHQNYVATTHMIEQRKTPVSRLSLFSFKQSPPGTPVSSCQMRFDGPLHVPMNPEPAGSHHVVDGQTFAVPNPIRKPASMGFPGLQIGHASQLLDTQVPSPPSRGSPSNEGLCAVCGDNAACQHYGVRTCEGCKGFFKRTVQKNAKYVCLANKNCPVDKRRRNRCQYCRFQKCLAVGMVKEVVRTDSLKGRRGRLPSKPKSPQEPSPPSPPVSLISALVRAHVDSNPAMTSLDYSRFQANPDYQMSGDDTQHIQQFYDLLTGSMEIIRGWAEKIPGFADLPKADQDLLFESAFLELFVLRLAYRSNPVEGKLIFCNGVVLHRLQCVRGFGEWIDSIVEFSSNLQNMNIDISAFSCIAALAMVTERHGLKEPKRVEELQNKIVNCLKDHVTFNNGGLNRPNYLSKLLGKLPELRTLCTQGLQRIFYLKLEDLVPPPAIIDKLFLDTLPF", "assay": "ATG_NURR1_TRANS: Attagene TRANS-FACTORIAL HepG2 Assay for human Nuclear Receptor Related Protein 1 (NURR1) (AID 2282985; active = hit-call score of the fitted dose curve at least 0.9, where 1 is the maximum)", "conditions": "HepG2 Attagene TRANS reporter, mRNA readout", "how_it_was_run": "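Cells: HepG2, transiently transfected. Exposure: 24 h. Detection: fluorescence of labelled RT-PCR products separated by capillary electrophoresis; upward fit versus DMSO.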"}, "[9]": {"target": "Transcriptional activator Myb (Homo sapiens) (UniProt P10242)", "sequence (P10242 whole entry, looked up)": "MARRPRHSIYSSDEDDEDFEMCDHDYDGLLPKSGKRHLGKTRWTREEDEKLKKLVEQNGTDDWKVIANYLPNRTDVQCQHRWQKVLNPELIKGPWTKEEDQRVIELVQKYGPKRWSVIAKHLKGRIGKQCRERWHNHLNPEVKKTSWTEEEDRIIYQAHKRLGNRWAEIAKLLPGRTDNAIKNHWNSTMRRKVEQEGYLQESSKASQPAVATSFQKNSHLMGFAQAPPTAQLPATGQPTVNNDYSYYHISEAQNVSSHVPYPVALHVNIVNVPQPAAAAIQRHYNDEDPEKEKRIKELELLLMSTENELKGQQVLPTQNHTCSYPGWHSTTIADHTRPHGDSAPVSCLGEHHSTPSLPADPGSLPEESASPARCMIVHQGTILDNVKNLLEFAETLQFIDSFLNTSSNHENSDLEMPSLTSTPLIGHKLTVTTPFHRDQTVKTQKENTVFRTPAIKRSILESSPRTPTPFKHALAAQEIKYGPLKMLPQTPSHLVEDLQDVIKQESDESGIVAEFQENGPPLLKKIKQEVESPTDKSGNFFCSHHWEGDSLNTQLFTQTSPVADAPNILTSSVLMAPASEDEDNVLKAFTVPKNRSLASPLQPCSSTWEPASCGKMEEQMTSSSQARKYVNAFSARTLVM", "assay": "ATG_Myb_CIS: Attagene CIS-FACTORIAL HepG2 Assay for human Myeloblastosis (Myb) Proto-Oncogene Transcription Factor (AID 2282986)", "conditions": "HepG2 Attagene CIS-FACTORIAL Myb reporter transcription; actives raise or lower the signal", "how_it_was_run": "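Steps: transfect HepG2 with cis-regulated reporter units; dose with chemical for 24 h; isolate RNA, reverse-transcribe, PCR-amplify and FAM-label reporter sequences; digest with HpaI; resolve by capillary electrophoresis. Activity fitted in both directions relative to DMSO.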"}, "[10]": {"target": "Nuclear respiratory factor 1 (Homo sapiens) (UniProt Q16656)", "sequence (Q16656 whole entry, looked up, the tested form may be a part)": "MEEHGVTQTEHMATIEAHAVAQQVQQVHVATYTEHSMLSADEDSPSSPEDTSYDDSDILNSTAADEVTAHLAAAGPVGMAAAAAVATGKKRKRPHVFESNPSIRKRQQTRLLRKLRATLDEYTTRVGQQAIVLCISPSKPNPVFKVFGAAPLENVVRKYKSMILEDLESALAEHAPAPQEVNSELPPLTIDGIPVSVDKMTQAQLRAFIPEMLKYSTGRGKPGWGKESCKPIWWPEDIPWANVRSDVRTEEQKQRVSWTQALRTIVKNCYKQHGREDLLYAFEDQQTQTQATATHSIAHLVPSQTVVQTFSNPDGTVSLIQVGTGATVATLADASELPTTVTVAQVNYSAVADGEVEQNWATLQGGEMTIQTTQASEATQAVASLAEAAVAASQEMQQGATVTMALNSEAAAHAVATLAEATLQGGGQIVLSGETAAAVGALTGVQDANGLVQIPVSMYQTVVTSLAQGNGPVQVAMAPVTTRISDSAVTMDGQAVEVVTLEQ", "assay": "ATG_NRF1_CIS: Attagene CIS-FACTORIAL HepG2 Assay for human Nuclear Respiratory Factor 1 (NRF1) Orphan Gene (AID 2282987)", "conditions": "HepG2 NRF1 cis-element reporter, Attagene multiplex; actives raise or lower the signal", "how_it_was_run": "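Fluorescence intensity of labelled reporter cDNA fragments, resolved by capillary electrophoresis, served as readout for NRF1 cis-element activity. Transiently transfected HepG2 cells were dosed for 24 hours; activity in either direction was fitted against DMSO negative control.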"}, "[11]": {"target": "Nuclear receptor subfamily 1 group I member 3 (Homo sapiens) (UniProt Q14994)", "sequence (Q14994 whole entry, looked up)": "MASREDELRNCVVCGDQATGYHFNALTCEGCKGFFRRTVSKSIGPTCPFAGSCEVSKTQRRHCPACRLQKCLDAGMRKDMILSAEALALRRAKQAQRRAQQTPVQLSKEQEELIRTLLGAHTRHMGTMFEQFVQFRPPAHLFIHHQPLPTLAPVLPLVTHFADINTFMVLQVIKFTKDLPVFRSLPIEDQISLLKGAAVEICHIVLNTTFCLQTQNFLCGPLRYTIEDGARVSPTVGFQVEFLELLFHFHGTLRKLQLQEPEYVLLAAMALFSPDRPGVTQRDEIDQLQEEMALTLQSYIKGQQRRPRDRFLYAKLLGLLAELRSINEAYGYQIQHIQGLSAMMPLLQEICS", "assay": "ATG_CAR_TRANS: Attagene TRANS-FACTORIAL HepG2 Assay for human Constitutive Androstane Receptor (CAR) (AID 2282969; active = hit-call score of the fitted dose curve at least 0.9, where 1 is the maximum;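 also: activators raise reporter mRNA above DMSO so AC50 marks induction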)", "conditions": "HepG2 Attagene TRANS-FACTORIAL CAR reporter", "how_it_was_run": "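Readout is reporter mRNA induction, quantified by fluorescent primer extension and capillary electrophoresis after RT-PCR. Cells were HepG2 transiently carrying chimeric NR-Gal4 constructs with GAL4-UAS reporters, treated for 24 h; activity scored upward from DMSO.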"}, "[12]": {"target": "Steroid hormone receptor ERR1 (Homo sapiens) (UniProt P11474)", "assay": "ATG_ERRa_TRANS: Attagene TRANS-FACTORIAL HepG2 Assay for human Estrogen-Related Receptor alpha (ERRa) (AID 2282971; active = hit-call score of the fitted dose curve at least 0.9, where 1 is the maximum)", "conditions": "HepG2 Attagene TRANS reporter, ERRa transactivation", "how_it_was_run": "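Transfected HepG2, 24 h dosing, ERRa-Gal4 chimera driving GAL4-UAS reporter. Readout: reporter mRNA via RT-PCR plus capillary electrophoresis (fluorescence). Positive direction vs DMSO control.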"}, "[13]": {"assay": "ATG_M_19_TRANS: Attagene TRANS-FACTORIAL HepG2 Assay for M19 Transcription Factor (Internal Marker) (AID 2282974; active = hit-call score of the fitted dose curve at least 0.9, where 1 is the maximum)", "conditions": "HepG2 Attagene TRANS-FACTORIAL M19 internal marker reporter", "how_it_was_run": "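Cells: human HepG2, transiently transfected with multiplexed reporter transcription units. Exposure: 24 h. Detection: RT-PCR of reporter mRNA with capillary electrophoresis. Analysis: gain-of-signal vs DMSO.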"}, "[14]": {"target": "Glucocorticoid receptor (Homo sapiens) (UniProt P04150)", "sequence (P04150 whole entry, looked up, the tested form may be a part)": "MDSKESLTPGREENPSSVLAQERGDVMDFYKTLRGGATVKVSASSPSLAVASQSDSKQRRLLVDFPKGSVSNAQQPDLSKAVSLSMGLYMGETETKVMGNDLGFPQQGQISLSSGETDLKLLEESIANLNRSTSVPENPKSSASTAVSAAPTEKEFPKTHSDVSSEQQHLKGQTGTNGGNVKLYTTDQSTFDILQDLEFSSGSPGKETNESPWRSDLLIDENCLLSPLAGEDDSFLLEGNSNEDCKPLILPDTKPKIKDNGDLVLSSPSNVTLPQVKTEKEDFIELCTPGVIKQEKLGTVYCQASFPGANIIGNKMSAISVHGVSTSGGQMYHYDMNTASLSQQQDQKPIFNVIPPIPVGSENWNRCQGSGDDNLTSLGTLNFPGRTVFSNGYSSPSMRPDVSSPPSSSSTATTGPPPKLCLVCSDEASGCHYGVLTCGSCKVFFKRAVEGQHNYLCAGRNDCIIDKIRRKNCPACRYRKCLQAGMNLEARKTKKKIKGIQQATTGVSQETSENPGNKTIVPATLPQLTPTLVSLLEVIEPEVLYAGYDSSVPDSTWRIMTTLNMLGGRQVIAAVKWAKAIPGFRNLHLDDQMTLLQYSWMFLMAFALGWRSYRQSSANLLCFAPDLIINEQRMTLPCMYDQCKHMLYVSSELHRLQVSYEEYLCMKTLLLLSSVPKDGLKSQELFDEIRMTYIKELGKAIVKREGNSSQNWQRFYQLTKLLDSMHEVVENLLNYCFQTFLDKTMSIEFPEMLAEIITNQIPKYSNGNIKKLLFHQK", "assay": "ATG_GR_TRANS: Attagene TRANS-FACTORIAL HepG2 Assay for human Glucocorticoid Receptor (GR) (AID 2282978; active = hit-call score of the fitted dose curve at least 0.9, where 1 is the maximum)", "conditions": "HepG2 Attagene TRANS GR reporter, mRNA transcription", "how_it_was_run": "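In this trans-factorial format, exogenous NR-GAL4 chimeric proteins in transfected HepG2 cells regulate GAL4-UAS reporter transcription. After 24 h treatment, reporter mRNA induction relative to DMSO is read by RT-PCR and capillary electrophoresis.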"}, "[15]": {"assay": "ATG_VDRE_CIS: Attagene CIS-FACTORIAL HepG2 Assay for human Vitamin D Receptor Element (VDRE) (AID 2282968)", "conditions": "HepG2 VDRE cis-reporter transcription, actives raise or lower the signal", "how_it_was_run": "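In transiently transfected HepG2 liver cells, gain or loss of reporter mRNA after 24 h exposure is scored relative to DMSO, using fluorescence detection by capillary electrophoresis of RT-PCR products.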"}, "[16]": {"target": "Bile acid receptor (Homo sapiens) (UniProt Q96RI1)", "sequence (Q96RI1 whole entry, looked up, the tested form may be a part)": "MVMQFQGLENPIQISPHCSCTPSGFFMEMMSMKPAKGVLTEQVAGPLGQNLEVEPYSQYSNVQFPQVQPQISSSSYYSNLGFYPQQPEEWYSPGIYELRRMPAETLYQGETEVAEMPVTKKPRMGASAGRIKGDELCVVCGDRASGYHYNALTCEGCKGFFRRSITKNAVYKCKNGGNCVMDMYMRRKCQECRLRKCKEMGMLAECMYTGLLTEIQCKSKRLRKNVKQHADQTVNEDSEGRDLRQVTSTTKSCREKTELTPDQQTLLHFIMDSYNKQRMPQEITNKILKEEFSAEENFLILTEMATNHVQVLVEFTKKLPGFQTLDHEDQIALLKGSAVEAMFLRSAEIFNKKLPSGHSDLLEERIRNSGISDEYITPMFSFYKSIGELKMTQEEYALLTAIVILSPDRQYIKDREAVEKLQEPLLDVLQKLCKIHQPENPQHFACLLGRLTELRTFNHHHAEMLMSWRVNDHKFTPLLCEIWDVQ", "assay": "ATG_FXR_TRANS: Attagene TRANS-FACTORIAL HepG2 Assay for Farnesoid X Receptor (FXR) (AID 2282979; active = hit-call score of the fitted dose curve at least 0.9, where 1 is the maximum;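 also: hits raise reporter mRNA above DMSO so AC50 marks FXR activation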)", "conditions": "HepG2 Attagene TRANS FXR-GAL4 reporter transcription", "how_it_was_run": "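Read-out: fluorescent reporter transcripts quantified by capillary electrophoresis after RT-PCR of total RNA. Source cells were HepG2 transiently carrying chimeric NR-GAL4 plus GAL4-UAS reporter units, dosed 24 h. Activity fitted upward relative to DMSO baseline.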"}, "[17]": {"target": "Hepatocyte nuclear factor 4-alpha (Homo sapiens) (UniProt P41235)", "sequence (P41235 whole entry, looked up)": "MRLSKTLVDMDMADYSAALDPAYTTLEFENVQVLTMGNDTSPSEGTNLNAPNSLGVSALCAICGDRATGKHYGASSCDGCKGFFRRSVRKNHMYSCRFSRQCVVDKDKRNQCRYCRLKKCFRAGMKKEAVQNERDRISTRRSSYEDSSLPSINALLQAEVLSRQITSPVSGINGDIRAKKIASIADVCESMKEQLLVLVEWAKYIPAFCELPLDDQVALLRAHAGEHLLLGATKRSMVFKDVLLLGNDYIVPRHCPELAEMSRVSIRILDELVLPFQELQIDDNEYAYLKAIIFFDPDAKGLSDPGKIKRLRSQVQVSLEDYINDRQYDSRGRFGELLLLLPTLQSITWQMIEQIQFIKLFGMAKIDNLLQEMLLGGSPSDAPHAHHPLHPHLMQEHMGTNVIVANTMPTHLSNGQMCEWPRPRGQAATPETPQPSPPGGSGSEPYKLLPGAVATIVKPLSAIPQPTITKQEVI", "assay": "ATG_HNF4a_TRANS: Attagene TRANS-FACTORIAL HepG2 Assay for human Hepatocyte Nuclear Factor 4 alpha (HNF4a) (AID 2282982; active = hit-call score of the fitted dose curve at least 0.9, where 1 is the maximum)", "conditions": "HepG2 HNF4a transactivation reporter, mRNA readout", "how_it_was_run": "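Transfected HepG2 reporter cells are dosed for 24 h; reporter RNA is reverse-transcribed, amplified, fluorescently labelled and HpaI-digested before CE sizing. Positive-direction fit against DMSO.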"}}, "note": "Results filed as inconclusive are left out. Active and inactive are the calls of the source. The calls were made as follows, unless noted: active = hit-call score of the fitted dose curve at least 0.9, where 1 is the maximum; inactive = score below 0.9."}
{"smiles": "O=Cc1ccccc1C=O", "values": [{"measurement": "outcome", "setting": "[1]", "result": "inactive"}, {"measurement": "outcome", "setting": "[2]", "result": "inactive"}, {"measurement": "outcome", "setting": "[3]", "result": "inactive"}, {"measurement": "outcome", "setting": "[4]", "result": "inactive"}, {"measurement": "outcome", "setting": "[5]", "result": "inactive"}, {"measurement": "outcome", "setting": "[6]", "result": "inactive"}, {"measurement": "outcome", "setting": "[7]", "result": "inactive"}, {"measurement": "outcome", "setting": "[8]", "result": "inactive"}, {"measurement": "outcome", "setting": "[9]", "result": "inactive"}, {"measurement": "outcome", "setting": "[10]", "result": "inactive"}]}
{"smiles": "CC(C)(O)c1ccc(CNC(=O)c2cccnc2Oc2ccc(F)cc2)cc1", "values": [{"measurement": "outcome", "setting": "[1]", "result": "inactive"}, {"measurement": "outcome", "setting": "[2]", "result": "inactive"}, {"measurement": "outcome", "setting": "[11]", "result": "inactive"}, {"measurement": "outcome", "setting": "[12]", "result": "inactive"}, {"measurement": "outcome", "setting": "[3]", "result": "inactive"}, {"measurement": "outcome", "setting": "[13]", "result": "inactive"}, {"measurement": "outcome", "setting": "[4]", "result": "inactive"}, {"measurement": "outcome", "setting": "[14]", "result": "inactive"}, {"measurement": "outcome", "setting": "[5]", "result": "inactive"}, {"measurement": "outcome", "setting": "[6]", "result": "inactive"}, {"measurement": "outcome", "setting": "[9]", "result": "inactive"}, {"measurement": "outcome", "setting": "[10]", "result": "inactive"}]}
{"smiles": "CCCCCCCCCCCCCCOS(=O)(=O)O", "values": [{"measurement": "outcome", "setting": "[1]", "result": "inactive"}, {"measurement": "AC50", "setting": "[2]", "result": "15.1 µM (active)"}, {"measurement": "outcome", "setting": "[15]", "result": "inactive"}, {"measurement": "outcome", "setting": "[3]", "result": "inactive"}, {"measurement": "outcome", "setting": "[14]", "result": "inactive"}, {"measurement": "outcome", "setting": "[7]", "result": "inactive"}, {"measurement": "outcome", "setting": "[8]", "result": "inactive"}, {"measurement": "outcome", "setting": "[9]", "result": "inactive"}, {"measurement": "outcome", "setting": "[10]", "result": "inactive"}]}
{"smiles": "Cc1cc(Cc2ccc(N)c(C)c2)ccc1N", "values": [{"measurement": "outcome", "setting": "[1]", "result": "inactive"}, {"measurement": "outcome", "setting": "[2]", "result": "inactive"}, {"measurement": "outcome", "setting": "[11]", "result": "inactive"}, {"measurement": "outcome", "setting": "[3]", "result": "inactive"}, {"measurement": "outcome", "setting": "[13]", "result": "inactive"}, {"measurement": "outcome", "setting": "[4]", "result": "inactive"}, {"measurement": "outcome", "setting": "[14]", "result": "inactive"}, {"measurement": "outcome", "setting": "[16]", "result": "inactive"}, {"measurement": "outcome", "setting": "[7]", "result": "inactive"}, {"measurement": "outcome", "setting": "[8]", "result": "inactive"}, {"measurement": "outcome", "setting": "[9]", "result": "inactive"}, {"measurement": "outcome", "setting": "[10]", "result": "inactive"}]}
{"smiles": "CC(N)=O", "values": [{"measurement": "outcome", "setting": "[1]", "result": "inactive"}, {"measurement": "outcome", "setting": "[2]", "result": "inactive"}, {"measurement": "outcome", "setting": "[3]", "result": "inactive"}, {"measurement": "outcome", "setting": "[4]", "result": "inactive"}, {"measurement": "outcome", "setting": "[14]", "result": "inactive"}, {"measurement": "outcome", "setting": "[5]", "result": "inactive"}, {"measurement": "outcome", "setting": "[6]", "result": "inactive"}, {"measurement": "outcome", "setting": "[7]", "result": "inactive"}, {"measurement": "outcome", "setting": "[8]", "result": "inactive"}, {"measurement": "outcome", "setting": "[9]", "result": "inactive"}, {"measurement": "outcome", "setting": "[10]", "result": "inactive"}]}
{"smiles": "O=C1NC(=O)C(c2ccccc2)(c2ccccc2)N1", "values": [{"measurement": "outcome", "setting": "[1]", "result": "inactive"}, {"measurement": "outcome", "setting": "[2]", "result": "inactive"}, {"measurement": "outcome", "setting": "[3]", "result": "inactive"}, {"measurement": "outcome", "setting": "[14]", "result": "inactive"}, {"measurement": "outcome", "setting": "[17]", "result": "inactive"}, {"measurement": "outcome", "setting": "[7]", "result": "inactive"}, {"measurement": "outcome", "setting": "[8]", "result": "inactive"}, {"measurement": "outcome", "setting": "[9]", "result": "inactive"}, {"measurement": "outcome", "setting": "[10]", "result": "inactive"}]}
